Our source for the growth inhibition values is PubChem BioAssay (NCI).

Compounds without any hit were thinned out: in the full panel of roughly 79,000, 15% have a hit. A number with no mark means an inactive call. Activity calls are given as the source filed them. No stated cut-off is given here; in the data, active means growth inhibition above about 70%; inactive means the rest.

Test [1] can be described thus: NCI Yeast Anticancer Drug Screen. Data for the rad50 strain (AID 155).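 Further: 0% = growth of vehicle-only cultures of the same strain.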 The following applies: S. cerevisiae rad50 strain growth inhibition; at 50.0 µM; active compounds read high. The method, boiled down:
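Vehicle-treated cultures provide the reference for the growth inhibition reported for compound-exposed, repair-deficient yeast.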

The nature of test [2]: NCI Yeast Anticancer Drug Screen. Data for the mec2-1 strain (AID 157). Conditions: S. cerevisiae mec2-1 strain, at 50.0 µM, active compounds read high. The method, boiled down:
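Yeast mec2-1 mutant treated with compound. Readout: growth inhibition vs vehicle controls.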

A short description of test [3]: NCI Yeast Anticancer Drug Screen. Data for the sgs1 mgt1 strain (AID 161).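 Further: 0% = growth of cultures given vehicle only.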 The following applies: S. cerevisiae sgs1 mgt1 strain, at 50.0 µM, active compounds read high. The method, boiled down: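 Mutant yeast exposed to compound; growth scored against vehicle-only wells.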
Test [4] is described as follows: NCI Yeast Anticancer Drug Screen. Data for the cln2 rad14 strain (AID 165).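 Further: 0% = growth equal to vehicle treated cultures.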 Conditions: S. cerevisiae cln2 rad14 strain, at 50.0 µM, active compounds read high. The method, boiled down: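 cln2 rad14 yeast strain; compound exposure; growth inhibition read vs vehicle controls.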
Test [5] is described as follows: NCI Yeast Anticancer Drug Screen. Data for the bub3 strain (AID 167). Conditions: S. cerevisiae bub3 mutant strain, at 50.0 µM, active compounds read high. The procedure, abridged:
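Mutant yeast screening strain plus compound; vehicle-treated cultures serve as the 0% inhibition reference.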

Test [6] in a line: NCI Yeast Anticancer Drug Screen. Data for the mlh1 rad18 strain (AID 175). Conditions: S. cerevisiae mlh1 rad18 strain growth inhibition; at 50.0 µM; active compounds read high. The method, boiled down:
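Yeast w/ defined DNA-repair lesions; compound exposure; growth vs vehicle controls → % inhibition.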

With `CC1=NS(=O)(=O)c2ccccc2N1`, the growth inhibition was 0.3% in test [1]; -4.4% in test [2]; 4.75% in test [3]; 15.9% in test [4]; 4.45% in test [5]; 10.2% in test [6].

Take `N#CC1=C(N)CCC(C#N)(c2ccccc2)C1` (stereo not drawn): the growth inhibition was 2.4% in test [1]; 2% in test [2]; 22.4% in test [3]; 14.8% in test [4]; 22.8% in test [5]; 8.2% in test [6].

Consider `CN(C)CCN(CCN(C)C)CCN(C)C`, for which the growth inhibition in test [1] is 6.85%; in test [2], -21.5%; in test [3], 12.3%; in test [4], 9.45%; in test [5], 25.1%; in test [6] it was 14.6%.

Regarding `NC(=O)SCCC(N)C(=O)O` (stereo not drawn), the growth inhibition is 8.4% in test [1]; 27.5% in test [2]; 3% in test [3]; 12.7% in test [4]; 17.9% in test [5]; -4.9% in test [6].

For `CCOC1CCC=CO1` (stereo not drawn), the growth inhibition is -9.65% in test [1]; 3.7% in test [2]; 39% in test [3]; 28.7% in test [4]; -21.9% in test [5]; 39.6% in test [6].

Take `O=C(O)/C=C/c1ccccc1Br`: the growth inhibition in test [1] is 20.8%; in test [2], 3.5%; in test [3], 12.7%; in test [4], 8.3%; in test [5], -8.7%; in test [6] it was -17.4%.

For `CN(C)c1nc(Cl)nc2c1ncn2-c1ccccc1`, the growth inhibition in test [1] was 9.85%; in test [2], -23.2%; in test [3] it was 3.1%; in test [4], -10.7%; in test [5], -31.4%; in test [6], -5.1%.

For the compound `COC(=O)Cc1nn2c(nc1=O)sc1ccc3ccccc3c12`, the growth inhibition was -16.7% in test [1]; -3.05% in test [2]; 3.3% in test [3]; 1.25% in test [4]; -3.8% in test [5]; -17.2% in test [6].

Regarding `Cc1cc[n+](Cc2ccccc2Cl)c(C)c1`, the growth inhibition was 19% in test [1]; 2.25% in test [2]; 14% in test [3]; -4.15% in test [4]; 2.05% in test [5]; 4.9% in test [6].

For `CC(C)CN(CC(C)C)/N=C/c1cc([N+](=O)[O-])ccc1O`, the growth inhibition was -11.7% in test [1]; 9% in test [2]; -4.9% in test [3]; -3.65% in test [4]; -12.9% in test [5]; -14.8% in test [6].

With `O=C(Nc1ccc(F)cc1)C(=O)C(C(=O)c1ccccc1F)C1OC(=O)c2ccccc21` (stereo not drawn), the growth inhibition in test [1] was 2.8%; in test [2], -0.05%; in test [3], -10.6%; in test [4], 1.55%; in test [5], -0.35%; in test [6] it was 2.25%.

With `Cc1ccc(C(=O)c2sc(Nc3cccc(C(F)(F)F)c3)c(C#N)c2N)c(C)c1`, the growth inhibition in test [1] was 16.8%; in test [2] it was 3.35%; in test [3], 5.9%; in test [4], 11.2%; in test [5], 3.05%; in test [6] it was -12.6%.

As to `NC(=S)N/N=C/c1ccc(OC(F)(F)F)cn1`, the growth inhibition in test [1] is 27.1%; in test [2], 28.1%; in test [3], 46.5%; in test [4], 10.3%; in test [5], 59.5%; in test [6], 40.6%.

As to `CC(O)c1ccc(N=NN(C)C)cc1` (stereo not drawn), the growth inhibition in test [1] is -2.5%; in test [2], 2.75%; in test [3], -3.15%; in test [4], -1.55%; in test [5], 0%; in test [6], 21.2%.

Consider `CCOC(=O)CCC(N)C(N)=O` (stereo not drawn), for which the growth inhibition was 28.2% in test [1]; -6.45% in test [2]; 16% in test [3]; 8.65% in test [4]; 11.4% in test [5]; 23.9% in test [6].

For the compound `O=C1C(Br)=C(c2ccccc2)C(c2ccccc2)=C1c1ccccc1`, the growth inhibition is 45.6% in test [1]; 25.9% in test [2]; 51% in test [3]; 21.9% in test [4]; 22.7% in test [5]; 55% in test [6].

Take `C[C@H](NC(=O)n1c2ccccc2c2ccccc21)C(=O)O`: the growth inhibition in test [1] is 2.5%; in test [2], 5.2%; in test [3] it was -20.1%; in test [4], -5.9%; in test [5], -1.05%; in test [6] it was -2.95%.

Consider `CC(C)(C)/C(CC(=O)CCC(=O)Nc1ccc(Cl)cc1)=N\NC(N)=S`, for which the growth inhibition in test [1] was 11.7%; in test [2] it was -6.75%; in test [3] it was 19.1%; in test [4], 9.75%; in test [5] it was 1.65%; in test [6], 20.8%.

With `CC(=O)Oc1ccc(C2(OC(C)=O)c3ccccc3C(=O)c3ccccc32)cc1`, the growth inhibition in test [1] is 11.5%; in test [2], 9.9%; in test [3], 34.4%; in test [4] it was 34.1%; in test [5], -8.5%; in test [6] it was 31.8%.

`Nc1nc(-c2ccccc2)nc(N)c1C=O`: the growth inhibition in test [1] was -21.8%; in test [2] it was -21.9%; in test [3] it was -43.2%; in test [4] it was -4.95%; in test [5] it was -6.9%; in test [6] it was -20.6%.

For the compound `CN(C)/C(N)=N/S(=O)(=O)c1ccc(C#N)cc1`, the growth inhibition in test [1] was 5%; in test [2], 2.85%; in test [3], -0.25%; in test [4], 6.1%; in test [5], 4.7%; in test [6] it was 2.45%.

On to `CCCCNC(=O)c1c(Cl)c(Cl)c(Cl)c(Cl)c1C(=O)O`, for which the growth inhibition in test [1] is 37.3%; in test [2], 17.1%; in test [3], 4.85%; in test [4], 17.5%; in test [5], 16.5%; in test [6], 28.2%.

In the case of `CCOc1ccccc1NC(=O)C1CCCCC1C(=O)O` (stereo not drawn), the growth inhibition in test [1] is 14.2%; in test [2], 16.7%; in test [3], 14.6%; in test [4] it was 25.6%; in test [5] it was 12.7%; in test [6], 7.8%.

`CCN1CCCC(SC(=O)C(O)(c2ccccc2)c2ccccc2)C1` (stereo not drawn): the growth inhibition was -16.6% in test [1]; -5.75% in test [2]; -22.1% in test [3]; -15.2% in test [4]; -4.15% in test [5]; 0.15% in test [6].

With `CCCCCC1CC[N-]CC1.CCCCCC1CC[N-]CC1.N#C[S-].N#C[S-].[Cu]`, the growth inhibition is 33.4% in test [1]; 12.7% in test [2]; 5% in test [3]; -33.1% in test [4]; -16.7% in test [5]; 24.1% in test [6].

On to `Cc1ccc(C2OC2C(=O)c2ccccc2)cc1` (stereo not drawn), for which the growth inhibition in test [1] was 0.05%; in test [2] it was 0.25%; in test [3], -19.5%; in test [4], -48.5%; in test [5], -36%; in test [6], 5.85%.

On to `CCCCOc1ccc(N)cn1`, for which the growth inhibition in test [1] is -5.05%; in test [2], -4.85%; in test [3], 6.15%; in test [4], -16.4%; in test [5] it was 32.7%; in test [6] it was -5.45%.

As to `COc1ccc2c(N=[N+]=[N-])cc(C)nc2c1`, the growth inhibition in test [1] was -42.2%; in test [2], -1.45%; in test [3], -16.9%; in test [4], -57.5%; in test [5] it was 1.55%; in test [6] it was 20.4%.

Turning to `Cc1ccc(-c2cc(=O)c3cc(C)c(C)c(C(=O)O)c3o2)cc1`, the growth inhibition in test [1] was 3.15%; in test [2], 0.25%; in test [3], 10.8%; in test [4] it was 19.9%; in test [5], 7.1%; in test [6], 10.8%.

Take `NCC(=O)NCCC(=O)O`: the growth inhibition is 3.15% in test [1]; -6.7% in test [2]; 1.75% in test [3]; 4.6% in test [4]; -24.6% in test [5]; -4.6% in test [6].

`CCc1nc(N)nc(C(=O)NCCNC(=O)c2nc(N)nc(CC)c2C)c1C`: the growth inhibition is -38.1% in test [1]; -14.2% in test [2]; -11.6% in test [3]; -16.7% in test [4]; -13.4% in test [5]; -45.5% in test [6].

Regarding `Cn1ncc2[nH]c(=O)n(OS(=O)(=O)c3ccccc3)c(=O)c21`, the growth inhibition in test [1] is 17.3%; in test [2] it was -16.9%; in test [3], -15.5%; in test [4], 4.3%; in test [5] it was 0.9%; in test [6], 5%.

For `CCN(CC)c1ccc(C=O)cc1`, the growth inhibition was 6.8% in test [1]; -11.1% in test [2]; -36.5% in test [3]; -6.4% in test [4]; 13.2% in test [5]; -11.1% in test [6].

Regarding `CCc1ccccc1O`, the growth inhibition in test [1] was 6.1%; in test [2], -7.6%; in test [3] it was 3.3%; in test [4], -25%; in test [5] it was -11.7%; in test [6], 1.4%.

Regarding `O=C1c2ccccc2C(=O)N1/N=N/N1C(=O)c2ccccc2C1=O`, the growth inhibition was 97.5% (active) in test [1]; 97.7% (active) in test [2]; 98.1% (active) in test [3]; 96.1% (active) in test [4]; 98.6% (active) in test [5]; 97% (active) in test [6].

As to `c1ccc2c(OCCSCCCCCCCCCCSCCOc3cccc4ccccc34)cccc2c1`, the growth inhibition was 18.9% in test [1]; -5.55% in test [2]; -2.25% in test [3]; 7.75% in test [4]; -3.6% in test [5]; -9.25% in test [6].

Consider `CNC(=O)NC(C)(C)CCCCC(C)(C)NC(=O)NC`, for which the growth inhibition was 0.5% in test [1]; 17.3% in test [2]; 28.3% in test [3]; -16.9% in test [4]; -4.65% in test [5]; 19.8% in test [6].

For `CCN(CCC#N)C(=S)Nc1ccc(C)c(C)c1`, the growth inhibition was -9% in test [1]; -8.55% in test [2]; 0% in test [3]; 1% in test [4]; -8.6% in test [5]; 0.1% in test [6].
